# Experimental data from PubChem BioAssay.
# The source made the active and inactive calls.
# Tested on: XIP peptide (Xip251-270) binding
# Test: XIP fragment 251-270 binding compounds – biochemical, small-molecule microarray, fluorescence 635/667 nm, 0.1 µg/mL protein, primary screen (AID 1182)
# Conditions: fluorescent protein binding, 635 nm, higher = more signal, called active from +8 up or from −8 down
row,SMILES,composite z-score
1,COCOc1ccc(Br)cc1C(=O)C=Cc1ccc2c(c1)OCO2,0.268 (inactive)
2,CCOC(=O)CCN1C(=O)[C@H]2[C@H]3[C@H](O)[C@H](O)CC(=NNC(=O)OCc4ccccc4)[C@H]3CC[C@H]2C1=O,0.0983 (inactive)
3,COc1cccc([C@H]2Oc3ccc(OC)cc3C(=NOCC[C@@H]3C=C[C@H](OC(C)=O)[C@@H](COC(C)=O)O3)[C@@H]2O)c1,0.451 (inactive)
4,CC1(C)O[C@H]2OC([C@H](O)CON3C(=O)c4ccccc4C3=O)[C@H](O)[C@H]2O1 (some centres undefined),-0.592 (inactive)
5,CC(C)=CCCC(C)=CCON=C1[C@H]2CCn3c(=O)n(-c4ccccc4)c(=O)n3[C@H]2[C@H](O)[C@@H]2O[C@H]12,0.246 (inactive)
6,CCOC(=O)CCN1C(=O)[C@H]2[C@H]3[C@H](O)[C@H](O)CC(=NNC(=O)OCc4ccc(OC)cc4)[C@H]3CC[C@H]2C1=O,0.353 (inactive)
7,COc1ccc(COC(=O)NN=C2C[C@@H](O)[C@@H](O)[C@@H]3[C@@H]4C(=O)N([C@@H](C)c5ccccc5)C(=O)[C@@H]4CC[C@@H]23)cc1,-0.216 (inactive)
8,CCOC(=O)[C@H](Cc1ccccc1)NC(=O)CCC1CC(OC(=O)NCc2cccc3ccccc23)CC2(CCCC(COC(=O)NCCc3ccc(Cl)cc3)O2)O1 (some centres undefined),0.351 (inactive)
9,CCN1C(=O)[C@H]2[C@H]3[C@H](O)[C@H](O)CC(=NNC(=O)OCc4ccccc4)[C@H]3CC[C@H]2C1=O,-0.249 (inactive)
10,COC(=O)[C@H](C)NC(=O)CCC1CC(OC(=O)NCCc2ccc(F)cc2)CC2(CCCC(COC(=O)NCC3CCCCC3)O2)O1 (some centres undefined),-0.0255 (inactive)
11,CCN1C(C)=C(C(=O)OC)[C@@H](c2ccccc2)N2C(=O)[C@](O)(C(=O)OC)CC(C(C)=O)=C12,0.181 (inactive)
12,O=C1C[C@H](c2ccccc2)[C@H](c2ccc(Br)cc2)O1,-0.112 (inactive)
13,CCOC(=O)[C@H](CC(C)C)NC(=O)CCC1CC(OC(=O)NCCc2ccc(F)cc2)CC2(CCCC(COC(=O)NCc3cccc(C(F)(F)F)c3)O2)O1 (some centres undefined),-0.0296 (inactive)
14,COc1ccc(COC(=O)NN=C2C[C@@H](O)[C@@H](O)[C@@H]3[C@@H]4C(=O)N(c5cccc(Oc6ccccc6)c5)C(=O)[C@@H]4CC[C@H]23)cc1,-0.538 (inactive)
15,Cc1ccc2[nH]c3nc(CCCn4ccnc4-c4ccccc4)nnc3c2c1,-0.0582 (inactive)
16,C[C@@H]1CC[C@H]2C(=O)OC(Cc3ccccc3)CN2[C@H]1c1ccc(Br)cc1 (some centres undefined),-0.0207 (inactive)
17,CN1CCc2nc(-c3ccccc3)c(-c3ccccc3)cc2C1,-0.368 (inactive)
18,CC(C)=NOC(C)CN1CCCCc2nc(C)c(C)cc21 (centres undefined),-0.203 (inactive)
19,CC(=O)OC[C@H]1O[C@H](CCON=C(C)C)C=C[C@@H]1OC(C)=O,-0.843 (inactive)
20,COc1ccc(COC(=O)NN=C2C[C@@H](O)[C@@H](O)[C@@H]3[C@@H]4C(=O)N([C@@H](C)c5ccccc5)C(=O)[C@@H]4CC[C@H]23)cc1,-0.153 (inactive)
21,COC(=O)[C@H](C)NC(=O)CCC1CC(OC(=O)NCCc2ccc(F)cc2)CC2(CCCC(COC(=O)NCCc3ccccc3OC)O2)O1 (some centres undefined),0.784 (inactive)
22,CC(CCN1CCCc2nc(C)c(C)cc21)=NOC[C@@H](O)COCc1ccco1,4.43 (inactive)
23,COc1ccc(OC[C@@H]2CC3[C@@H](c4ccc(Br)cc4)[C@H](C)CC[C@H]3C(=O)O2)cc1 (some centres undefined),-0.0755 (inactive)
24,CCN1C(=O)[C@H]2[C@@H]3C(=CC[C@H]2C1=O)C(=O)[C@H]1O[C@H]1[C@H]3O,-0.529 (inactive)
25,CC(CCN1CCCCc2nc(C)c(C)cc21)=NOC[C@@H](O)[C@H]1O[C@@H]2OC(C)(C)O[C@@H]2[C@H]1O,-0.398 (inactive)
26,C=CCOCC1CN2[C@@H](CC[C@@H](C)[C@@H]2c2ccc(Br)cc2)C(=O)O1 (some centres undefined),0.0364 (inactive)
27,CO[C@H]1COC(=O)CCC[C@H](C)[C@H](OC)COC(=O)CC=C[C@@H]1C,0.239 (inactive)
28,CC(=O)OC[C@H]1O[C@H](CC=NO[C@H](C)c2cn([C@@H]3COC[C@H]3O)nn2)C=C[C@@H]1OC(C)=O,-0.205 (inactive)
29,COc1ccc2c(c1)O[C@@H](c1cccc(C(F)(F)F)c1)[C@H](O)C2=O,0.245 (inactive)
